Measurements published in PubChem BioAssay AID2685 (National Center for Advancing Translational Sciences (NCATS), 2010).
Hit rate of the full screen: of about 320,000 compounds, about 2,100 (0.66%) were called active. Inconclusive results (about 53%) are left out. The sample holds actives, similar compounds and a random draw of the others, so the mix is not that of the screen. The call rests on the fitted dose curve; in most records, active means well fitted inhibition curve with a large enough effect in the signal ratio, with a control signal flat (not every such curve was filed as active); inconclusive means small, poorly fitted or top-dose-only effect, or effect the other way, or a change in a side signal; inactive means flat fitted curve, though single readings scatter; the % refers to the signal ratio.

Test: qHTS Assay for Lipid Storage Modulators in Drosophila S3 Cells;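 on cell number change: cells counted by Cell Tracker Red CMTPX staining in the red channel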; on lipid storage change, negative = inhibition: on the % scale 0 is the no-effect control and ±100 the full control effect
Conditions: BODIPY lipid droplet fluorescence, 18-24 h, cells fed with added oleic acid; cell number change: measured here: cell count max response; series mostly up to 46.1 µM; lipid storage change, negative = inhibition: at the top concentration
In short: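 Laser-scanning cytometry quantifies lipid droplet accumulation (500–530 nm total intensity; droplet/cell object ratio) in oleic acid-fed (400 uM added) Drosophila S3 cells treated with a concentration series. 20 uM Triacsin C defined 100% inhibition.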
Potency means the concentration at half of the fitted maximal effect.

SMILES | outcome | lipid storage change, negative = inhibition | cell number change [%] | Potency
O=S(=O)(CCc1nc2ccccc2s1)c1ccc(Cl)cc1 | inactive |  | 17.6 | 
Cn1cncc1C#Cc1ccc2cc(C3(O)CCCCC3)oc(=O)c2c1 |  | 11.5% (inactive) | -13.7 | 
CN(CC(=O)Nc1ccc(F)cc1)C(=O)c1ccncc1 |  |  |  | 1.64 µM (active)
COc1cccc(CNC(=O)c2ccc(NC(=O)CC3SC(N4CCCCC4)=NC3=O)cc2)c1 (configuration not stated) |  | -26.4% (inactive) | 11.7 | 
CCCCN(C(=O)c1ccc(NC2CC2)c([N+](=O)[O-])c1)c1c(N)n(CCCC)c(=O)[nH]c1=O |  | 2% (inactive) |  | 
CC(C)(C)NC(=O)C(c1ccc(F)cc1)N(Cc1ccco1)C(=O)c1csnn1 (configuration not stated) |  | 13.7% (inactive) | -0.0921 | 
O=C(COc1ccccc1)NCc1ccccc1 | inactive |  |  | 
Cc1csc(NC(=O)c2ccccc2)n1 |  | 17.8% (inactive) | 23.7 | 
O=C(Nc1nncs1)c1ccccc1Br |  |  | 9.55 | 32.6 µM (active)
COc1cccc(N(CC(=O)NCCSCc2ccc(Cl)cc2)S(C)(=O)=O)c1 |  | -30.8% (inactive) | -16.4 | 
COc1cc(C(c2sc3ncnn3c2O)N2CCN(c3ccccc3F)CC2)cc(OC)c1OC (configuration not stated) | inactive |  | 14.8 | 
COc1ccc(Cc2nc3ccc(C(=O)NCc4cc(C)no4)cc3o2)cc1OC | inactive |  | -13.7 | 
Cc1cccc(-n2ncc3c2CCCC3NC(=O)CCN2CCCCO2)c1C (configuration not stated) |  | -15.7% (inactive) | -4.74 | 
CCc1ccc(NC(=O)Cn2c(=O)n(CCC(=O)NC3CCN(Cc4ccccc4)CC3)c(=O)c3ccccc32)cc1 |  | -8.28% (inactive) | 3.79 | 
O=C1/C(=C/c2ccccc2F)SC(=S)N1CC(=O)N1CCCCC1c1cccnc1 (configuration not stated) |  |  | -0.951 | 7.31 µM (active)
COc1ccc(N2CCN(CCCNC(=O)CN3C(=O)COc4ccccc43)CC2)cc1 | inactive |  | -22.1 | 
CC(=O)Nc1ccc(S(=O)(=O)N2CCN(CC3CC4C=CC3C4)CC2)cc1 (configuration not stated) |  | 4.11% (inactive) | 5.59 | 
O=C(NC1CCCCC1)C(c1ccc(F)cc1)N(Cc1ccco1)C(=O)Cn1nnc2ccccc21 (configuration not stated) |  |  | 19.8 | 16.4 µM (active)
O=C(COc1ccc(Cl)cc1)Nc1ccc(N2CCN(C(=O)c3ccco3)CC2)cc1 |  | -3.43% (inactive) | -2.54 | 
COC(=O)C1CCN(S(C)(=O)=O)CC1 |  | 3.84% (inactive) | 4.24 | 
Cc1ccc(CN2CCN(Cc3c[nH]c4ccccc34)CC2CCO)o1 (configuration not stated) |  | -12.5% (inactive) | 12.4 | 
CCOC(=O)c1nn(-c2ccc(Cl)cc2Cl)c(=N)c(C#N)c1C |  |  | 4.21 | 18.4 µM (active)
Cc1ccc(NC(=O)c2cccc(N3C(=O)C4C5CCC(C5)C4C3=O)c2)c(C)c1 (configuration not stated) |  | -15.1% (inactive) | 26.1 | 
CCOc1ccccc1N1C(=O)c2ccc(S(=O)(=O)c3ccc(C(=O)O)cc3)cc2C1=O |  | 25.3% (inactive) | 24.2 | 

SMILES | outcome | lipid storage change, negative = inhibition | cell number change [%] | Potency
CC1CCC(=O)N(CCSc2ccccc2)CC1 (configuration not stated) |  | -4% (inactive) |  | 
Cc1cc(C)nc(SCc2ccc([N+](=O)[O-])cc2)n1 |  | -12.6% (inactive) | -8.5 | 
O=C(NCCCCNC(=O)c1cccs1)c1cccs1 |  | -20.8% (inactive) | -29 | 
CCS(=O)(=O)c1nc(S(=O)(=O)c2ccc(C)cc2)c(NCc2ccccn2)s1 |  | -3.31% (inactive) | 2.5 | 
Cc1cc(C)c(CN2CCC(N3CCC(C(=O)NCC4CCCO4)CC3)CC2)cc1C (configuration not stated) | inactive |  |  | 
Cc1cc(C)n(CC(O)CN2C(=O)NC(C)(C)C2=O)n1 (configuration not stated) |  | 8.19% (inactive) | 7.08 | 
NS(=O)(=O)c1ccc(CNC(=O)CSc2nc3ccc(Cl)cc3[nH]2)cc1 |  | -1.11% (inactive) | -16.1 | 
O=C(Nc1ccccc1)c1ccc(S(=O)(=O)N2CCCCC2)cc1 |  | 1.31% (inactive) | -9.41 | 
COc1ccc(Br)cc1CN(C)C(=O)c1ccc2c(c1)NC(=O)C(C)S2 (configuration not stated) |  | 4.83% (inactive) |  | 
CCCOc1ccc(C(C)=O)cc1CC(C(=O)OCC)C(=O)OCC |  | 0.302% (inactive) | 1.14 | 
C#CCNC(=O)C1=C[C@@H](c2coc3ccccc3c2=O)C[C@@H](OCCCCO)O1 |  | -3.82% (inactive) | 6.85 | 
COc1cccc2cc(C(=O)NCc3ccccc3Br)c(=O)oc12 |  | 9.42% (inactive) | 1.66 | 
CCOC(=O)Cc1csc(NC(=O)c2ccc(F)cc2)n1 |  | 0.5% (inactive) | 5.42 | 
CCOc1ccc(-n2cnnn2)cc1S(=O)(=O)NCCc1ccc(OC)c(OC)c1 | inactive |  |  | 
CCOc1ccc(NC(=O)Nc2cccc(C(=O)O)c2)cc1 |  | 5.5% (inactive) | 14.2 | 
COC(=O)c1c(C)[nH]c(C(=O)CN2C(=O)NC3(CCOc4ccccc43)C2=O)c1C (configuration not stated) |  | 20.8% (inactive) | -21.7 | 
Nc1cc(OC(=O)c2c(F)cccc2Cl)nn1S(=O)(=O)c1ccccc1 |  |  | -4.17 | 0.517 µM (active)
CC(C)N(C(=O)Cn1c(-c2ccccc2Cl)nc2ccccc21)c1ccccc1 |  | -6.38% (inactive) | -7.06 | 
CC12CCC(=O)N1C(C(=O)OCC(=O)Nc1cccc(S(=O)(=O)N3CCCCCC3)c1)CS2 (configuration not stated) | inactive |  |  | 
CC(=O)c1cccc(NC(=O)c2ccc(C(=O)Nc3cccc(C(C)=O)c3)nc2)c1 |  | -11.2% (inactive) | 0.877 | 
Cc1ccc(CS(=O)Cc2ccc(C(=O)N3CCN(c4ccccn4)CC3)o2)cc1 (configuration not stated) |  |  |  | 7.31 µM (active)
C=CCn1c(=S)[nH]c2cc(C(=O)NCCc3ccc(S(N)(=O)=O)cc3)ccc2c1=O |  | 3.58% (inactive) | 16.5 | 
O=C1CC(c2ccccc2)CN1S(=O)(=O)c1ccccc1 (configuration not stated) |  |  | -20.2 | 20.6 µM (active)
COc1ccccc1C(=O)Nc1ccc(Br)c2cccnc12 |  |  | -27.2 | 1.64 µM (active)
